# According to PubChem BioAssay (EPA / NIEHS):
# Activity calls are given as the source filed them. How the source made its calls: active means hit-call score of the fitted dose curve at least 0.9, where 1 is the maximum; inactive means score below 0.9.
# Biological target: Hepatocyte nuclear factor 3-beta (Homo sapiens) (UniProt Q9Y261)
# Assay: ATG_FoxA2_CIS: Attagene CIS-FACTORIAL HepG2 Assay for human Forkhead box A2 (FOXA2) (AID 2282942)
# Settings: HepG2 cis-reporter transcription factor activity, 24 h; actives raise or lower the signal
# Procedure: ATG_CIS is a cell-based, multiplexed-readout assay that uses HepG2, a human liver cell line, with measurements taken at 24 hours after chemical dosing in a 24-well plate.ATG_FoxA2_CIS is one of 52 assay component(s) measured or calculated from the ATG_CIS assay. It is designed to make measurements of mRNA induction, a form of inducible reporter, as detected with fluorescence intensity signals by Reverse transcription polymerase chain reaction (RT-PCR) and Capillary electrophoresis technology.Data from the assay component ATG_FoxA2_CIS was analyzed into 1 assay endpoint. This assay endpoint, ATG_FoxA2_CIS, was analyzed with bidirectional fitting relative to DMSO as the negative control and baseline of activity. Using a type of inducible reporter, measures of mRNA for gain or loss-of-signal activity can be used to understand the reporter gene at the transcription factor-level as they relate to the gene FOXA2. Furthermore, this assay endpoint can be referred to as a primary readout, because this assay has produced multiple assay endpoints where this one serves a reporter gene function. To generalize the intended target to other relatable targets, this assay endpoint is annotated to the dna binding intended target family, where the subfamily is forkhead box protein.
# Human liver HepG2 cells are transiently transfected with multiple reporter transcription units (MRTUs) in 6-well plates using FuGene 6 reagent (Roche; 3 ml FuGene/1 mg DNA). The MRTU constructs are regulated by a cis-regulating element (promoter). […] A major difference between the CIS and TRANS system is that in CIS activities of endogenous TFs are measured, whereas the TRANS assay evaluates changes in activities of exogenous, chimeric NR-Gal4 proteins. […] At the end of 24 hour incubation, total RNA was isolated using TriZol reagent (Invitrogen). The isolated RNA is then reverse-transcribed using oligo(dT) primer and Mo-MLV reverse transcriptase (Invitrogen) with DNAse I (Ambion) treatment for 30 min. The one-tenth of the produced cDNA was amplified by PCR using Taq DNA polymerase (Invitrogen) and two reporter sequence-specific primers. The PCR products were fluorescently labeled by primer extension with 6-arboxyfluorescein (6-FAM) 5'-labeled reporter sequence-specific primer (2 min at 95 C, 20 s at 68 C and 10 min at 72 C) and these products were digested with 5U of HpaI (New England Biolabs) for 2h at 37 C. The fragments were purified using Qiaquick PCR columns (Qiagen), analyzed on an ABI 3130xL genetic analyzer (Applied Biosystems) with peak positions identified by using a set of X-rhodamine (ROX)-labeled MapMarker1000 molecular weight standards (BioVentures). The raw capillary electrophoresis data was processed using Attagraph software (Attagene).
# Sequence of Hepatocyte nuclear factor 3-beta (Homo sapiens) (Q9Y261 whole entry, looked up): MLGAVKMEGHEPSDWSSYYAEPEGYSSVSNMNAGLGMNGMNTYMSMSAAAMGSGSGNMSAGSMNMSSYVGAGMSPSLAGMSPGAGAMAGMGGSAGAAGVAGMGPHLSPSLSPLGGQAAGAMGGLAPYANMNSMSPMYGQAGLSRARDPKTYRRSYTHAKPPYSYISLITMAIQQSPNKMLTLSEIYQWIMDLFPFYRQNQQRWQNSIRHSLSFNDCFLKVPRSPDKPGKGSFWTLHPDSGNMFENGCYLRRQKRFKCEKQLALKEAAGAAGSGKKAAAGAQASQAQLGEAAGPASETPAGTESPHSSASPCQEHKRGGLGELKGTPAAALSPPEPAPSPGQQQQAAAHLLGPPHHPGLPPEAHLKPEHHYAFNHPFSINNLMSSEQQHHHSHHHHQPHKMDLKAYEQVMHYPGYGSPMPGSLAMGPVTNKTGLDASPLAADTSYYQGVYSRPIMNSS
Compound,outcome,AC50
CCOCN(C(=O)CS(=O)(=O)O)c1c(C)cccc1CC,inactive,
CCN(CC)c1ccc(C=O)c(O)c1,inactive,
CC(C)C(=O)OCc1ccccc1,inactive,
C=CC(=O)OCC(F)(F)C(F)(F)C(F)(F)C(F)(F)C(F)(F)C(F)(F)C(F)(F)C(F)F,inactive,
CCN(CC)c1ccc(C=O)cc1,inactive,
Brc1ccccn1,inactive,
NC(O)(C(F)(F)F)C(F)(F)F,inactive,
N#Cc1ccccc1O,inactive,
CC(C)(C)c1cc(CCC(=O)OCC(COC(=O)CCc2cc(C(C)(C)C)c(O)c(C(C)(C)C)c2)(COC(=O)CCc2cc(C(C)(C)C)c(O)c(C(C)(C)C)c2)COC(=O)CCc2cc(C(C)(C)C)c(O)c(C(C)(C)C)c2)cc(C(C)(C)C)c1O,inactive,
O=S(=O)(O)CCC(F)(F)C(F)(F)C(F)(F)C(F)(F)C(F)(F)C(F)(F)C(F)(F)C(F)(F)F,inactive,
COC(=O)c1ccc(C=O)cc1,inactive,
O=C(O)C(F)(F)C(F)(F)C(F)(F)OC(F)(C(F)(F)F)C(F)(F)F,inactive,
O=C(O)C(F)(F)C(F)(F)C(F)(F)OC(F)(F)F,inactive,
Cc1ccc(S(=O)(=O)C(I)I)cc1,,43.7 µM (active)
CCCCCCCCCCCCCC[P+](CCCC)(CCCC)CCCC,inactive,
CSc1ccc(O)cc1C,inactive,
NS(=O)(=O)C(F)(F)C(F)(F)C(F)(F)C(F)(F)C(F)(F)C(F)(F)F,inactive,
O=C(O)C(F)(F)C(F)(F)C(F)(F)C(F)(F)C(F)(F)C(F)(F)C(F)F,inactive,
CC1CCCCC1,inactive,
O=S(=O)(Cl)C(F)(F)C(F)(F)C(F)(F)C(F)(F)C(F)(F)C(F)(F)C(F)(F)C(F)(F)F,inactive,

Compound,outcome,AC50
O=S(=O)(OCC(F)(F)F)C(F)(F)C(F)(F)C(F)(F)C(F)(F)F,inactive,
COCCC(=O)OC,inactive,
COc1ccccc1C=O,inactive,
OCC(F)(F)C(F)(F)C(F)(F)C(F)(F)C(F)(F)C(F)(F)C(F)(F)C(F)(F)CO,inactive,
CNS(=O)(=O)C(F)(F)C(F)(F)C(F)(F)C(F)(F)C(F)(F)C(F)(F)C(F)(F)C(F)(F)F,inactive,
OCCC(O)CO (stereo not given),inactive,
OCC1CCCO1 (stereo not given),inactive,
CCCCCCCCn1sc(Cl)c(Cl)c1=O,,8.19 µM (active)
CC(O)C#CC(C)O (stereo not given),,131 µM (active)
CCCCCC/C=C/CCCCCCCC(=O)O,inactive,
CSc1ccc(Cl)cc1,inactive,
Nc1c(Br)cc([N+](=O)[O-])cc1Br,inactive,
CC1=CCC2C(=O)OC(=O)C2C1 (stereo not given),inactive,
CCOC(C=C(C)CCC=C(C)C)OCC,inactive,
OCCCCC(F)(F)C(F)(F)C(F)(F)C(F)(F)F,inactive,
FC(F)(F)C(F)(F)C(F)(F)C(F)(F)C(F)(F)C(F)(F)CC[Si](Cl)(Cl)Cl,inactive,
NCC(F)(F)C(F)(F)C(F)(F)C(F)(F)C(F)(F)C(F)(F)C(F)(F)C(F)(F)F,inactive,
NC(=O)C(F)(F)C(F)(F)C(F)(F)F,inactive,
CCCCCCCCCc1ccc(OCCO)cc1,,21.9 µM (active)
CCCCOC(=O)[C@H](C)O,inactive,
